# HCV NS3h FP: HCV NS3 helicase inhibitors, primary screen, biochemical, fluorescence polarization, ChemBridge library; Hepatitis C virus NS3 helicase; NS3h Cy5-dT15 DNA binding; inhibition, % at 100 µM; 16,000 compounds, 1.6% hits; AID 687043, 2013;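 active = inhibition above the average over every tested compound plus 3 SD, cut at about 40% in these data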
# Cy5 interf NS3h: Cy5 fluorescence quenchers or enhancers, artefact control for HCV NS3 helicase inhibitor project, biochemical, ChemBridge library, Cy5 readout; Cy5-dT15 DNA with NS3h, fluorescence interference; actives lie on both sides; signal over control mean, under 1 quenches; 16,000 compounds, 6% hits; AID 720488, 2013; fluorescence interference ratio at 100 µM;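 active = compound fluorescence over control fluorescence at most 0.8, a quencher, or at least a set upper limit, an enhancer; inactive = ratio between 0.8 and the set upper limit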
# An asterisk follows results filed as active. Most compounds without a hit are left out; they make up all but 7.6% or so of the library.
SMILES,HCV NS3h FP,Cy5 interf NS3h
CCOc1cc(C(=O)Nc2ccc(Br)cn2)cc(OCC)c1OCC,2,1.1
O=C1/C(=C\c2cccc(C(F)(F)F)c2)SC(=S)N1c1cccc(Cl)c1,7,1.1
O=C(O/N=C(\c1ccccc1)c1ccncc1)c1ccc(Br)cc1,25,0.66*
Cc1ccc(-c2cc(C(F)(F)F)n3ncc(C(=O)N4CCN(c5ccc(F)cc5)CC4)c3n2)cc1,10,0.61*
O=c1c2ccccc2nc2ccc3nnnn3n12,-13,0.73*
Cc1cc(C)c(N2C(=O)NC(=O)C(=Cc3ccoc3)C2=O)c(C)c1,42*,1
Cc1ccc(C(C)C)c(OCCOc2ccccc2/C=C2/SC(=S)N(C)C2=O)c1,4,1
CC12C=CC(O1)C1C(=O)N(c3ccc(Cl)cc3)C(=O)C12 (stereo not given),21,1
COCCNC(=O)CN(c1ccc(OC)cc1OC)S(C)(=O)=O,6,1.1
COc1ccc(CNc2ncn[nH]2)cc1,-3,0.99
O=C1NC(=O)N(c2cccc(Cl)c2)C(=O)/C1=C/c1ccc(O)c(Cl)c1,12,0.99
CN(Cc1ccccc1)c1nc2ccccn2c(=O)c1C=C1SC(=S)N(CCc2ccccc2)C1=O,14,0.85
COc1ccccc1NC(=O)CSc1nc2ccccc2c(=O)n1-c1ccccc1,15,0.96
O=C1NN(c2ccccc2)C(=O)/C1=C/c1cc([N+](=O)[O-])c(Cl)cc1Cl,39,0.89
NC1=NC(=O)/C(=C/c2ccccc2OCc2ccc([N+](=O)[O-])cc2)S1,-7,0.97
Cc1cc(C)c(NC(=O)Cc2ccccc2[N+](=O)[O-])c(C)c1,11,1
COc1cc(Br)cc(/C=C2\C(=O)NN(c3ccccc3)C2=O)c1O,45*,0.82
Clc1ccc(-c2ccc(/C=N/n3cnnc3)o2)c(Cl)c1,-9,0.71*
CCOc1cc(C2C3=C(CC(C)(C)CC3=O)NC3=C2C(=O)CC(C)(C)C3)cc(Br)c1OC,12,1.1
O=C(COc1ccc(Br)cc1)NNC(=O)c1ccccc1,-2,1
O=C(CCc1ccccc1)ONC(=O)c1ccc(Cl)cc1,3,1.2
CCOC(=O)c1ccccc1NC(=O)CC1Sc2ccc(C(F)(F)F)cc2NC1=O (stereo not given),1,1
CCN(CC)c1ccc(NC(=O)CCN2C(=O)c3ccccc3C2=O)cc1,2,0.6*
O=C(NCC1CCCO1)c1cc2n(n1)C(C(F)(F)F)CC(c1cccs1)N2 (stereo not given),4,1
O=C(NCCOc1ccc(F)cc1)c1cccc2ccccc12,2,0.88
SMILES,HCV NS3h FP,Cy5 interf NS3h
O=C(c1nn2c(c1Br)NC(c1cccs1)CC2C(F)(F)F)N1CCCc2ccccc21 (stereo not given),14,0.7*
Cc1ccc(C(=O)Nc2ccccc2)cc1[N+](=O)[O-],10,0.63*
CN(C)c1ccc(/C=C2\C(=O)Oc3ccccc3C2=O)cc1,26,1.1
CC(CC(=O)Nc1ccc(Cl)cc1)c1ccccc1 (stereo not given),1,0.84
COC(=O)C1=C(C)N=c2s/c(=C\c3ccc(Cl)cc3)c(=O)n2C1c1ccc(OC)c(OC)c1 (stereo not given),16,0.9
CCN(C(=O)c1cc(OC)c(OC)cc1[N+](=O)[O-])c1ccccc1,2,0.94
O=C(NCCc1ccccc1)c1nn2c(c1Br)NC(c1cccs1)CC2C(F)(F)F (stereo not given),4,0.54*
N/C(=N/OC(=O)c1ccc(Cl)c([N+](=O)[O-])c1)c1ccccc1Cl,13,1
CCOc1ccc(C(=O)Nc2ccc3oc(-c4ccccc4Cl)nc3c2)cc1,5,0.93
COc1ccc(NC(=O)CN(c2cccc([N+](=O)[O-])c2)S(=O)(=O)c2ccccc2)cc1,-2,1
O=C(NCc1ccccc1)c1nn2c(C(F)(F)F)cc(-c3cccs3)nc2c1Cl,18,1
CCCN(CCC)C(=O)c1c(NC(=O)c2cccs2)sc2c1CCCCC2,1,0.67*
CCC(C(=O)Nc1ccc(C)cc1)c1ccccc1 (stereo not given),6,1.3*
Cc1ccc(C(=O)Nc2ccc(I)cc2)cc1[N+](=O)[O-],14,1.1
Cc1ccc(CNC(=O)C(=O)NC(C)C)cc1,12,1.1
Cc1ccc(SCC(=O)Nc2ccccc2)cc1,8,0.96
Cc1cc(OCC(=O)Nc2cc([N+](=O)[O-])ccc2Cl)cc(C)c1Cl,8,0.54*
O=C1C(=O)N(c2nc3ccccc3s2)C(c2ccccc2F)C1=C(O)c1ccccc1 (stereo not given),6,0.95
O=C(NC(=S)Nc1cccc(NC(=O)c2ccco2)c1)c1ccco1,42*,0.86

# Assay outcomes as filed in PubChem.
